Source: PubChem BioAssay AID2314 (National Center for Advancing Translational Sciences (NCATS), 2010)
The whole screen tested about 300,000 compounds, of which about 37,000 (12%) were called active. For the sample, actives were picked, then their nearest neighbours and some compounds at random. A number with no mark means an inactive call. No stated cut-off is given here; in the data, active means max response mostly above about 13% (no sharp cut-off); inactive means mostly below about 14%.

Assay: Cycloheximide Counterscreen for Small Molecule Inhibitors of Shiga Toxin; further: read at 38.3 µM for the half of the compounds with a filed dose; 0% is about no effect
Conditions: cell reporter, cycloheximide protein synthesis inhibition counterscreen; stronger effect = higher value

Q: Which max response does the source give for Cn1c(SCC(=O)Nc2ccc(Cl)cc2)nc(O)cc1=O here?
A: -0.536%

Q: With COc1cccc(CNC(=O)c2cccnc2Sc2ccc(Cl)cc2)c1 as the compound, how does the max response read?
A: 0.861%

Q: Which max response does the source give for CCCC(=O)Nc1ccc2c(c1)nc(CCNC(=O)c1ccco1)n2C here?
A: -0.909%

Q: Which max response does the source give for O=C(Oc1cccc(NC2=NS(=O)(=O)c3ccccc32)c1)c1ccncc1 here?
A: -1.79%

Q: Which max response does the source give for CCc1ccc(NC(=O)Nc2ccncc2)cc1 here?
A: 28.8% (active)

Q: For Cc1cccc(OC(C)C(=O)N2CCc3ccccc3C2)c1 (stereo not given), which max response is on record?
A: -3.38%

Q: For C=CCn1c(CNS(=O)(=O)c2ccc(Br)cc2)nnc1SC, which max response is on record?
A: -1.32%

Q: With CCCCSc1nnc(-c2ccc(C)cc2)o1 as the compound, how does the max response read?
A: 40.6% (active)

Q: Which max response does the source give for COC(=O)C1CCN(C(=O)c2ccc3oc(Cc4ccc(Cl)cc4)nc3c2)CC1 here?
A: -2.56%

Q: Which max response does the source give for O=C(Cc1ccc(Cl)cc1)NC1CCS(=O)(=O)C1 (stereo not given) here?
A: -0.92%

Q: With Cc1cc(OCCCC(=O)NCCN2C(=O)S/C(=C\c3cccnc3)C2=O)ccc1Cl as the compound, how does the max response read?
A: -1.74%

Q: Which max response does the source give for O=C(c1ccc(Oc2ccc(Cl)cc2)c([N+](=O)[O-])c1)N1CCCC1 here?
A: -3.06%

Q: Which max response does the source give for Cc1ccc(C(=O)NCCNC(=O)c2cnccn2)cc1 here?
A: -0.952%

Q: With Cc1cc2oc(=O)cc(-c3ccccc3)c2c(C)c1/C=C/c1ccc(F)cc1 as the compound, how does the max response read?
A: 11.8%

Q: Which max response does the source give for COc1ccc(N=Nc2c(-c3ccc(OC)cc3)[nH]oc2=O)cc1 here?
A: -1.85%

Q: With C=CCN(C(=O)Cn1ncc2c1-c1cc(C)ccc1OC2)c1ccccc1 as the compound, how does the max response read?
A: -3.22%

Q: With COCCSc1nnc(NC(=O)CCS(=O)(=O)Cc2ccccc2)s1 as the compound, how does the max response read?
A: -1.53%

Q: For COc1ccc(N2CCN(C(=O)CSc3ncnc4c3cnn4-c3ccc(OC)cc3)CC2)cc1, which max response is on record?
A: -1.01%

Q: With Cc1ccc(S(=O)(=O)N(C)C)cc1NC(=O)COC(=O)C1COc2ccccc2O1 (stereo not given) as the compound, how does the max response read?
A: -1.56%

Q: For N#Cc1ccccc1NC(=O)c1ccc2c(c1)OCO2, which max response is on record?
A: 24.8% (active)

Q: For CCCSc1nsc(N)n1, which max response is on record?
A: 22.8% (active)

Q: With Cc1[nH]c2ccccc2c1SCC(=O)Nc1nccs1 as the compound, how does the max response read?
A: 29.5% (active)

Q: Which max response does the source give for Cc1noc(C)c1C(=O)NCCc1ccc(S(N)(=O)=O)cc1 here?
A: -1.04%

Q: For CN(CCC1CCOCC1)Cc1cn[nH]c1-c1ccc(-c2ccccc2)cc1, which max response is on record?
A: 19% (active)

Q: For CSc1ccc(/C=N\NC(=O)COc2ccc(Cl)cc2Br)cc1, which max response is on record?
A: 11.1%

Q: Which max response does the source give for Cn1c(=O)c([N+](=O)[O-])c(Oc2ccccc2)c2ccccc21 here?
A: -2.35%

Q: Which max response does the source give for CC1(c2ccc3ccccc3c2)NC(=O)NC1=O (stereo not given) here?
A: 1.06%

Q: For COc1ccc(OCCNS(=O)(=O)Cc2ccccc2)cc1, which max response is on record?
A: -3.58%

Q: With CCOc1cc(/C=C/c2nc3ccccc3c(=O)[nH]2)cc(Br)c1OC as the compound, how does the max response read?
A: 2.32%

Q: With COc1ccc(NC(=O)c2cc(-c3ccc(C)cc3)on2)cc1 as the compound, how does the max response read?
A: 2.42%

Q: Which max response does the source give for Cc1c(S(=O)(=O)N2CC(C)CC(C)C2)c(=O)n(C)c(=O)n1C (stereo not given) here?
A: -2.35%

Q: Which max response does the source give for COc1ccc(CC(=O)Nc2sc(Cc3ccccc3)c(C)c2C(N)=O)cc1 here?
A: -4.58%

Q: With CCN(CC)CC(=O)Nc1sc2c(c1C(=O)c1ccccc1C)CCC2 as the compound, how does the max response read?
A: -2.82%

Q: Which max response does the source give for Cc1ccc(Nc2nc(Cl)c(C=O)s2)cc1 here?
A: 46% (active)

Q: With COc1ccc([N+](=O)[O-])cc1-c1nc2ccccc2nc1-c1ccccc1 as the compound, how does the max response read?
A: -2.38%

Q: For COc1ccc(C(C(=O)NC(C)(C)C)N(C(=O)Cn2nnc3ccccc32)c2ccc(C(C)=O)cc2)cc1O (stereo not given), which max response is on record?
A: 14.1% (active)

Q: With O=C1CN(C(=O)c2cc(F)cc(F)c2)c2ccccc2N1 as the compound, how does the max response read?
A: -6.12%

Q: With COc1ccc(C(=O)CCC(=O)Nc2cccnc2)c(OC)c1 as the compound, how does the max response read?
A: -5.23%

Q: With COC(=O)c1ccc(COC(=O)c2cnccn2)cc1 as the compound, how does the max response read?
A: -1.89%

Q: With Cn1cc(C(=O)c2ccc(Cl)cc2Cl)cc1C(=O)NN as the compound, how does the max response read?
A: -5.78%

Q: For COc1cccc(-n2c(=S)sc3c(=O)n(-c4ccccc4C)c(SCC(=O)O)nc32)c1, which max response is on record?
A: -1.2%

Q: With Cc1ccc(/C=C2\CCn3c2nc2cc(C(=O)O)ccc2c3=O)c(C)c1 as the compound, how does the max response read?
A: 8.18%

Q: For CN1C(=O)C2(OCCCO2)c2cc(Cl)ccc21, which max response is on record?
A: 0.948%

Q: Which max response does the source give for Cc1cccc(N2C(=O)c3ccc(C(=O)Nc4cccc(C(=O)O)c4)cc3C2=O)c1 here?
A: 10.2%

Q: For COc1ncnc2sc3c(c12)CCCC3, which max response is on record?
A: -0.884%

Q: For O=S1(=O)N=C(N(CCO)/N=C/c2ccccc2F)c2ccccc21, which max response is on record?
A: -7.2%

Q: With CC(C)C[C@H](NC(=O)N1CC(=O)Nc2ccccc21)C(=O)N[C@H](Cc1ccccc1)C(=O)O as the compound, how does the max response read?
A: -1.39%

Q: Which max response does the source give for COc1ccccc1N=Cc1c(O)c2ccccc2oc1=O here?
A: 9.95%

Q: For Cc1ccc2c(c1)NCC(C(=O)NC1CCC(C)CC1)O2 (stereo not given), which max response is on record?
A: 41.1% (active)

Q: Which max response does the source give for CCOc1ccc(S(=O)(=O)NCCSc2ccccc2)cc1 here?
A: -2.61%

Q: With Cc1ccc(C)c(Cn2cnc3c(oc4ccccc43)c2=O)c1 as the compound, how does the max response read?
A: 20.1% (active)

Q: For O=S(=O)(NCc1cccnc1)c1ccc(Br)s1, which max response is on record?
A: -6.09%

Q: For O=C(c1cc2sccc2n1Cc1ccc(F)cc1)N1CCc2ccccc21, which max response is on record?
A: 16.9% (active)

Q: Which max response does the source give for O=C(N/N=C/c1ccco1)c1ccc(C(=O)N/N=C/c2ccco2)o1 here?
A: 11.6%

Q: Which max response does the source give for CCC(Cc1ccccc1)NS(=O)(=O)c1ccc2c(c1)NC(=O)CS2 (stereo not given) here?
A: 0.995%

Q: Which max response does the source give for CCOC(=O)c1c(CN(C)C)n(-c2ccccc2)c2cc(Br)c(O)cc12 here?
A: -1.63%

Q: Which max response does the source give for Cc1ccccc1-c1nnc(SCC(=O)NCc2ccc3c(c2)OCO3)n1C here?
A: -2.35%

Q: With COCCCNC(=S)N(CCN(C)C)Cc1cc2cc3c(cc2[nH]c1=O)OCCO3 as the compound, how does the max response read?
A: 6.79%

Q: Which max response does the source give for CSc1ccc(S(=O)(=O)N2CCC(C(=O)NCc3ccncc3)CC2)cc1 here?
A: -2.48%

Q: For COc1ccc(OC(C)C(=O)NCCc2nc3ccccc3[nH]2)cc1 (stereo not given), which max response is on record?
A: -2.98%
